The list is not random: actives were taken first. Their share in the collection is about 21%.
MRP-1 activ: H69AR viability gain despite doxorubicin, primary screen, MRP-1 activator project, H69AR cells, CellTiter-Glo | AID 799, 2007 | hit rate 0.61% among 140,000 | viability increase, % at 10 µM | viability rescue;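 active = viability gain under doxorubicin at or above a set limit, the compound median plus 3 SD, cut at about 4.7% in these data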;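 also: MRP-1 overexpressing cells given doxorubicin 25 µM after compound pretreatment; 18-22 h compound pretreatment then 72 h with doxorubicin before readout; 0% = doxorubicin-only wells and 100% = vehicle-treated cells without doxorubicin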
CYP2C9 inh: blockers of cytochrome P450 2C9 activity – biochemical, luminescence, ADME assay, primary screen. P11712. CYP2C9 Supersomes, luciferin-H conversion. inhibition, % at 5 µM. hit rate 20% among 96,000. AID 777, 2007;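 active = blocking of liver enzyme CYP2C9 beyond about 50% at 5 µM, limit read from the data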
CYP2C9 activ: human CYP2C9 activators, primary screen, biochemical, luminescence. Cytochrome P450 2C9 (Homo sapiens), P11712. recombinant CYP2C9, luciferin-H conversion; active compounds read high; factor 1 = untreated enzyme, 0 = blocked. activation factor at 5 µM. hit rate 1.4% among 96,000. AID 1024, 2008;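 active = activation factor of 2 or more for CYP2C9 at a 5 µM dose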;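 also: 0 = sulfaphenazole-blocked wells and 1 = vehicle-only wells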
CYP2C19 act: human CYP2C19 activators, primary screen, biochemical, luminescence | Cytochrome P450 2C19 (Homo sapiens), P33261 | AID 1025, 2008 | 96,000 tested, under 10 active | recombinant CYP2C19, luciferin-H EGE luminescence; active compounds read high; 0 = fully inhibited enzyme, 1 = untreated enzyme | activation factor at 5 µM;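 active = activation factor of at least 2 at 5 µM in the primary screen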;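 also: 0 = wells with 2.5 mM tranylcypromine and 1 = vehicle-only wells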
Target sequence (P33261 whole entry, looked up): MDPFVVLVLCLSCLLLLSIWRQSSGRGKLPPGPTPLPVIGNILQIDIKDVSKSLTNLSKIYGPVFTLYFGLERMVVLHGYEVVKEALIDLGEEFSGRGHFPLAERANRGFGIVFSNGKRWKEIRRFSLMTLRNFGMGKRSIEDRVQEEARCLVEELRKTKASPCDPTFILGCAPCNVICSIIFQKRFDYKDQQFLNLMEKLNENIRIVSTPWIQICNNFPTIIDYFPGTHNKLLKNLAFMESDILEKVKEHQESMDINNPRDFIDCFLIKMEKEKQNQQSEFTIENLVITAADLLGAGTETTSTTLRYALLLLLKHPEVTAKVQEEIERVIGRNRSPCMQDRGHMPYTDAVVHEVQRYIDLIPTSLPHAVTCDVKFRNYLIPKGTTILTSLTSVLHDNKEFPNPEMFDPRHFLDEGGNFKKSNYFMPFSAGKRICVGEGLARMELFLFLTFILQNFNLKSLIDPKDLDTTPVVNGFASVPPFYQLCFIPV
CYP2C19 inhib: blockers of cytochrome P450 2C19 activity – biochemical, luminescence, ADME assay, primary screen. CYP2C19 Supersomes, luciferin-H EGE luminescence, 30 min. inhibition, % at 5 µM. hit rate 21% among 96,000. AID 778, 2007;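 active = CYP2C19 inhibition above a set limit at 5 µM in the primary screen, cut at about 50% in these data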;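 also: plate controls were negative control wells for no effect and 2.5 mM tranylcypromine positive control for full effect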
MRP reversal: reversal of MRP1-mediated doxorubicin resistance, primary screen, H69AR cells, doxorubicin co-treatment. H69AR cells + 2 uM doxorubicin, CellTiter-Glo, 72 h. differential viability (reversal), % at 10 µM. hit rate 0.04% among 85,000. AID 602, 2007;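 active = viability drop by adding the cancer drug above about 55%, with treated viability meeting a 40% cutoff, limit read from the data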;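 also: viability without doxorubicin minus viability with 2 µM doxorubicin for each compound; larger differential means the compound sensitizes cells more to doxorubicin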
Active calls of the source: *; · = no result given.

SMILES	MRP-1 activ	CYP2C9 inh	CYP2C9 activ	CYP2C19 act	CYP2C19 inhib	MRP reversal
CCOC(=O)N1CCN(S(=O)(=O)c2ccc3c(c2)SC(C)C(=O)N3)CC1 (stereo not given)	-3.5	·	·	·	·	-5.5
CCOC(=O)c1nn(-c2ccccc2)c(=O)c2c(N)scc12	-1.4	4.6	1	0.9	7.0	-7.7
CCCc1nn(CCc2ccccn2)c(N)c1CC	-1.2	8.2	0.9	0.7	31.0	-12.7
NS(=O)(=O)c1cc2c(cc1C(F)(F)F)NC(Cc1ccccc1)NS2(=O)=O (stereo not given)	0.2	·	·	·	·	-3.6
NC(=O)c1ccsc1NC(=O)COC(=O)c1ccccc1NCc1ccco1	-2.3	89.7*	0.1	0.3	73.6*	-3.9
CCCc1ccc(C(=O)N2CCN(c3ccccc3OCC)CC2)cc1	0.5	76.3*	0.2	0.1	88.5*	4.0
CCCC(C(=O)NC1CCCC1)N(Cc1ccc2c(c1)OCO2)C(=O)c1snc(C(N)=O)c1N (stereo not given)	-1.0	83.3*	0.2	0	96.9*	3.1
Cc1ccc(OC(=O)CCC(=O)OCCCC(F)(F)C(F)(F)F)cc1	-2.7	-7.3	1.1	1.1	-13.7	-2.0
COc1ccc(OCc2nnc(SC(C)C(=O)Nc3nccs3)n2-c2ccccc2)cc1 (stereo not given)	2.6	60.1*	0.4	0.5	49.7	-25.8
COC(=O)C1CCCN1C(C(=O)NC1CCCCC1)c1ccc(Cl)cc1 (stereo not given)	-1.6	·	·	·	·	6.6
CC(C)c1ccc(NC(=O)Cn2cccc2C2=NC(c3ccccc3)CO2)cc1 (stereo not given)	-2.2	·	·	·	·	·
Cc1oc(-c2ccccc2Cl)nc1Cn1cccc1C1=NC(c2ccccc2)CO1 (stereo not given)	-0.2	74.7*	0.3	0.6	42.7	8.0
N#Cc1cc(C(=O)c2cc(Br)ccc2O)cn(C2CC2)c1=O	-1.2	10.8	0.9	0.5	50.8*	-11.9
CCCCC(c1nnnn1Cc1ccco1)N1CCN(C(=O)c2ccco2)CC1 (stereo not given)	-2.9	50.7*	0.5	0.1	85.3*	-6.9
CCn1c2ccccc2c2nnc(SCc3cc(=O)n4ccsc4n3)nc21	·	65.4*	0.3	0.1	87.0*	-1.0
CCOc1cc(/C=C2\N=C(C)OC2=O)cc(Br)c1OCCc1ccccc1	-0.6	70.5*	0.3	0.7	28.5	·
CC(=O)N1CCCc2cc(S(=O)(=O)N3CCN(c4ccccn4)CC3)ccc21	-2.6	19.3	0.8	0.8	15.9	-5.5
CC1=C(C(=O)Nc2ccccc2F)C(c2ccsc2)C2=C(CC(c3ccccc3)CC2=O)N1 (stereo not given)	-3.2	6.2	0.9	0.2	79.2*	·
c1ccc2c(c1)NC1(CCCCCC1)n1c-2nc2ccccc21	-1.7	51.2*	0.5	0.8	22.7	4.5
CCCCCC(C)n1[nH]c(=O)cc1N (stereo not given)	2.1	19.2	0.8	0.9	10.0	-1.1
Cc1nc2sccn2c1-c1csc(NCc2ccccc2)n1	-3.0	61.6*	0.4	0.1	89.6*	19.3
COc1ccc(C2=Nc3ccccc3OC2)cc1	-2.0	57.9*	0.4	0.3	70.1*	8.8
O=C(Nc1cccc(NC(=O)c2ccco2)c1)c1ccc2c(c1)OCO2	-2.8	30.5	0.7	0.5	50.5*	11.0
Nc1ncnc2nc(SCc3ccc(Cl)cc3Cl)[nH]c12	-4.4	58.9*	0.4	0.3	67.0*	·
O=C1CC(c2ccccc2)NC(=O)N1 (stereo not given)	-0.3	-1.8	1	1	-0.9	·
SMILES	MRP-1 activ	CYP2C9 inh	CYP2C9 activ	CYP2C19 act	CYP2C19 inhib	MRP reversal
c1ccc(C2=Nn3c(nnc3-c3n[nH]c4c3CCC4)SC2)cc1	-2.7	11.1	0.9	0.5	49.6	-3.0
O=C(Nc1nccs1)c1nc(-c2ccccc2)n(-c2ccccc2)n1	-2.2	-4.8	1	1	-4.1	-5.4
O=Nc1c(O)n(Cc2ccc(Cl)c(Cl)c2)c2ccccc12	-3.8	61.5*	0.4	0.5	50.7*	·
COc1ccc(Cc2nn3c(-c4ccccc4Br)nnc3s2)cc1	-2.0	25.8	0.7	0.1	90.1*	2.2
COc1cc(C2/C(=C(/O)c3ccc(OCC(C)C)cc3)C(=O)C(=O)N2CCN(C)C)ccc1O (stereo not given)	-1.4	7.8	0.9	0.3	67.5*	20.8
Cc1cccc(-c2nsc(SCC(=O)NCc3ccc4c(c3)OCO4)n2)c1	-3.2	·	·	·	·	·
NS(=O)(=O)c1ccc(NC(=O)COC(=O)CCNC(=O)NC23CC4CC(CC(C4)C2)C3)cc1	-0.3	64.8*	0.4	0.7	29.6	-7.7
COc1cccc(N2CCN(C(=O)c3ccc(N4C(=O)NC5CC4(C)Oc4ccccc45)cc3)CC2)c1 (stereo not given)	-2.2	10.8	0.9	0.8	16.0	0.5
CCCCCOC(=O)c1c(N)n(CCOC)c2nc3ccccc3nc12	-3.0	47.7	0.5	0.7	27.6	-0.7
CCc1c(C(=O)N/N=C/c2ccc(C)o2)csc1C	-0.1	·	·	·	·	16.4
Cc1ccc2nc(N3C(=O)C(O)=C(C(=O)c4ccco4)C3c3cccs3)sc2c1 (stereo not given)	-2.7	96.0*	0	0.9	9.1	·
CC(C)NS(=O)(=O)c1cccc2nsnc12	-2.8	-10.2	1.1	1	-1.3	9.6
COc1ccc(NC(=O)CN2C(=O)C(C)SC(C)C2=O)c(OC)c1 (stereo not given)	1.2	·	·	·	·	·
CCOc1cc(S(=O)(=O)N(CC)CC)ccc1F	-0.1	-131.5	2.3*	0.1	94.8*	-10.0
O=C(c1cccs1)N(Cc1nc2sc3c(c2c(=O)[nH]1)CCCC3)C1CCCC1	-2.0	69.9*	0.3	0.6	37.0	0.2
CCOc1ccccc1NC(=O)COC(=O)c1cc(C(=O)OC)cc([N+](=O)[O-])c1	-0.5	·	·	·	·	·
O=C(c1ccc(-c2ccccc2)cc1)N1CCN(Cc2ccccn2)CC1	-4.5	-9.2	1.1	1	-4.0	12.5
Cn1c(Cn2nnc3ccccc32)nnc1SCC(=O)c1ccc(F)cc1	-1.6	5.2	0.9	1.1	-6.6	2.5
CCOc1ccccc1N1CCN(C(=O)C(Sc2ccccc2)c2ccccc2)CC1 (stereo not given)	-1.0	42.5	0.6	0.5	51.2*	·
COC(=O)c1cc2c(C)[nH]c(C)c2cc(C(=O)OC)c1=O	-0.6	·	·	·	·	·
CCCCCn1c(CN2CCCCC2C)nc2c1c(=O)n(C)c(=O)n2C (stereo not given)	6.0*	-20.8	1.2	1.1	-7.4	-2.4
Cc1nn(-c2ccc(F)cc2)c(Cl)c1/C=C(\CC(=O)O)c1nc2ccccc2s1	-2.4	17.3	0.8	1.1	-12.1	2.5
CC1=NN(c2ccc(F)cc2)C(=O)C1C(c1cccc(O)c1)c1c(C)[nH]n(-c2ccc(F)cc2)c1=O (stereo not given)	-2.4	59.2*	0.4	0.9	7.4	·
O=c1[nH]c(CN2CCN(S(=O)(=O)c3ccccc3C(F)(F)F)CC2)nc2sc3c(c12)CCCC3	-1.4	·	·	·	·	·
O=C(NCCC1=CCCCC1)N[C@@H](Cc1ccccc1)C(=O)O	-1.9	-1.4	1	0.9	6.7	12.5
COc1cccc2cc(NC(=O)C3CCCCC3)c(=O)oc12	-0.1	-137.9	2.4*	1	4.0	·
CCOC(=O)N1CCN(C(=O)CN(c2ccc(Oc3ccccc3)cc2)S(C)(=O)=O)CC1	-1.1	85.6*	0.1	0.3	70.3*	-1.6
N/C(COc1cccc(C(F)(F)F)c1)=N\NC(=O)c1cccnc1Oc1ccccc1	0.2	-7.6	1.1	0.8	20.6	-5.1
Nc1ccccc1C#Cc1ccccc1	-1.9	17.5	0.8	0.5	52.6*	·
